The text below walks through data of PubChem BioAssay (Tox21).

The nature of test [1]: qHTS assay to identify small molecule agonists of the hypoxia (HIF-1) signaling pathway - cell viability counter screen (AID 1224844; calls by dose curve; also: nearly all actives have a fitted effect of over 50% in size). Put shortly: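 HRE-bla ME-180 cells in medium with 0.5% dialyzed FBS were preincubated 5 hrs at 37C, exposed to compounds for 17 hrs, then viability was read as CellTiter-Glo luminescence after 30 min at room temperature, in the reporter wells.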
A general note: qHTS replaces the single test concentration by a dilution series.

Test [2] in a line: qHTS assay to identify small molecule agonists of H2AX (AID 1224845; active = well fitted activation curve with a large enough effect in the signal ratio in the repeat runs, not every such curve was filed as active; the % refers to the signal ratio). In a few lines: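 Wild-type CHO-K1 cells plated overnight, then exposed 3 hr at 37C to compounds at 15 concentrations (0.76% DMSO). Lysed, then HTRF anti-pH2AX(S139)-cryptate/anti-H2AX-d2 detection after 24 hr at room temperature; emissions 665 and 620 nm.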
A short description of test [3]: qHTS assay to identify small molecule agonists of the hypoxia (HIF-1) signaling pathway (AID 1224846; active = well fitted activation curve with a large enough effect in the signal ratio in the repeat runs, not every such curve was filed as active; the % refers to the signal ratio). Put shortly:
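HRE-bla ME-180 cells (beta-lactamase reporter under hypoxia response element) were plated at 2,000 cells/well in medium with 0.5% dialyzed FBS, rested 5 hrs, then given compounds in DMSO for 17 hrs at 37C, 5% CO2. Reporter induction was read with CCF4-AM FRET substrate.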

A short description of test [4]: qHTS assay to identify small molecule agonists of H2AX - cell viability counter screen (AID 1224847; calls by dose curve; also: top concentration of the series differs between compounds; nearly all actives have a fitted effect of over 30% in size). Put shortly: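 CHO-K1 cells plated overnight at 37C, then exposed 3 h at 37C to compounds at 15 concentrations (0.76% DMSO final). Viability by CellTiter-Glo luminescence after 30 min at room temperature.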
Test [5] is described as follows: qHTS RealTime-Glo MT Cell Viability Assay in HepG2 cells - 24 hour (AID 1224867). Also: nearly all actives have a fitted effect of over 50% in size. In a few lines: (§1)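 Tox21 10K library screened in qHTS format on HepG2 cells carrying RealTime-Glo reagents. Compounds were added after a 5 h preincubation, and the luminescent signal from continuous culture was measured repeatedly during 40 h treatment.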
Test [6] is described as follows: qHTS RealTime-Glo MT Cell Viability Assay in HEK293 cells - 32 hour (AID 1224868). Also: top concentration of the series differs between compounds; nearly all actives have a fitted effect of over 50% in size. In a few lines: (§2)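 Luminescence generated by NanoLuc from substrate produced by living HEK293 cells served as the viability signal. Each value reflects the reading at its stated time point during continuous 40 h compound exposure at 37 C.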
A short description of test [7]: A CellTox Green Cytotoxicity Assay to monitor cytotoxicity in HEK293 cells - 0 hour (AID 1224869). Also: nearly all actives have a fitted effect of over 50% in size. In a few lines: (§3)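 HEK293 cells premixed with CellTox Green dye were seeded at 600 cells/well and left 5 h at 37 C/5% CO2 before pin transfer of 23 nL compound in DMSO. Fluorescence from dye bound to dead-cell DNA was read during 40 h treatment.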
Test [8] can be described thus: qHTS RealTime-Glo MT Cell Viability Assay in HepG2 cells - 40 hour (AID 1224870). Also: nearly all actives have a fitted effect of over 50% in size. Also: potency is read from the fitted curve at half-maximal effect. Put shortly: (§4)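 HepG2 cells mixed with RealTime-Glo MT reagents (NanoLuc plus cell-permeant prosubstrate) were seeded at 600 cells/well, incubated 5 h at 37 C/5% CO2, then pinned with compounds in DMSO; nonlytic luminescence tracked viability during 40 h treatment.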
Test [9] is described as follows: A CellTox Green Cytotoxicity Assay to monitor cytotoxicity in HEK293 cells - 40 hour (AID 1224871). Also: nearly all actives have a fitted effect of over 45% in size. Put shortly:
as §3

Test [10] in a line: qHTS RealTime-Glo MT Cell Viability Assay in HEK293 cells - 16 hour (AID 1224872). Put shortly:
as §2

A short description of test [11]: qHTS RealTime-Glo MT Cell Viability Assay in HEK293 cells - 40 hour (AID 1224874). Also: nearly all actives have a fitted effect of over 50% in size. The note with it: RealTime-Glo luminescence; max response: hits give low values. In a few lines: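 HEK293 cells mixed with RealTime-Glo reagents (NanoLuc plus cell-permeant prosubstrate) at 600 cells/well, preincubated 5 h at 37 C/5% CO2, then given 23 nL compound in DMSO. Nonlytic luminescence from viable cells was read at 0, 8, 16, 24, 32 and 40 h.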

Test [12] is described as follows: A CellTox Green Cytotoxicity Assay to monitor cytotoxicity in HEK293 cells - 24 hour (AID 1224875). Also: nearly all actives have a fitted effect of over 45% in size. Put shortly:
as §3

Test [13] in a line: A CellTox Green Cytotoxicity Assay to monitor cytotoxicity in HepG2 cells - 16 hour (AID 1224876). Also: nearly all actives have a fitted effect of over 45% in size. Put shortly:
(§5)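 HepG2 cells were seeded together with the CellTox Green dye at 600 cells/well, left 5 h at 37 C/5% CO2, then given compounds in DMSO. Fluorescence from dye bound to dead-cell DNA was read repeatedly over 40 h of treatment at 37 C.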

The nature of test [14]: qHTS RealTime-Glo MT Cell Viability Assay in HepG2 cells - 32 hour (AID 1224877). Also: nearly all actives have a fitted effect of over 55% in size. Also: potency is read from the fitted curve at half-maximal effect. In a few lines: as §1
The nature of test [15]: A CellTox Green Cytotoxicity Assay to monitor cytotoxicity in HepG2 cells - 24 hour (AID 1224878). Also: nearly all actives have a fitted effect of over 45% in size. Also: potency is read from the fitted curve at half-maximal effect. Put shortly: as §5
A short description of test [16]: A CellTox Green Cytotoxicity Assay to monitor cytotoxicity in HepG2 cells - 40 hour (AID 1224879). Also: nearly all actives have a fitted effect of over 40% in size. Also: potency is read from the fitted curve at half-maximal effect. In a few lines:
as §5

Test [17] is described as follows: qHTS RealTime-Glo MT Cell Viability Assay in HepG2 cells - 8 hour (AID 1224873). Also: nearly all actives have a fitted effect of over 55% in size. In a few lines: as §4
A short description of test [18]: qHTS assay to identify small molecule agonists of the estrogen related receptor (ERR) signaling pathway from Tox21 library (AID 1224849; calls by dose curve; also: nearly all actives have a fitted effect of over 15% in size). As to conditions: ERR reporter cell line, ONE-Glo luciferase, 18 h; at 92.4 µM (top of the series) unless noted. Put shortly: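 ERR reporter cell line (NTP) seeded, rested 6 h at 37 C/5% CO2, then pinned with Tox21 compounds in DMSO. After 18 h at 37 C, ONE-Glo luciferase luminescence was read following 30 min at room temperature.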

A short description of test [19]: qHTS assay to identify small molecule antagonists of the estrogen related receptor (ERR) signaling pathway from Tox21 library (AID 1224848). Also: nearly all actives have a fitted effect of over 50% in size. Put shortly:
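Screening used an ERR reporter line supplied by NTP, exposed for 18 h at 37 C to library compounds delivered in DMSO. Signal was luciferase luminescence developed with ONE-Glo at room temperature for 30 min.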

Unmarked numbers belong to inactive results. Records with an inconclusive call do not appear. The source made the active and inactive calls. Unless noted, calls follow the shape of the dose curve; as a rule, active = well fitted curve in the direction sought with a large enough effect in the repeat runs; inconclusive = weak or mixed curves; inactive = no such curve, though single readings can be large; an effect the other way counts as inactive or inconclusive.
% is scaled to controls: 0 for no effect and ±100 for the full control effect.

Take `NC(=O)Cc1cccc(C(=O)c2ccccc2)c1N`: the Potency result in test [1], in [2], in [4], in test [5], in [6] and in test [7] was “inactive” each time. Further, the Potency result in test [8], in [9], in test [10], in [12], in [13] and in test [14] was “inactive” each time. Further, the Potency result in test [15] and in [16] was “inactive” each time. In addition, the compound was classed as inactive in test [3]. In addition, in [11], the max response is -24.1%.

As for `OCCN1CCN(CCO)CC1`, the Potency result in [1], in [2], in test [4], in test [5], in [6] and in test [7] was “inactive” throughout. For the same compound, the Potency result in [8], in [9], in test [10], in [12], in [13] and in [14] was “inactive” each time. Further, the Potency result in [15] and in test [16] was “inactive” in each case. For the same compound, the compound was called inactive in [3] and in [17]. Moreover, in test [11], the max response is 1.21%.

Take `Cc1ccccc1C(=O)Nc1ccc(C(=O)N2CCCC(O)c3cc(Cl)ccc32)c(C)c1` (stereo unspecified): the Potency entry in test [1], in [2], in test [4], in test [5], in [7] and in [8] was “inactive” each time. The Potency entry in [9], in [12], in test [13], in [14], in [15] and in [16] was “inactive” throughout. For the same compound, the call in test [3] and in test [17] was inactive. Moreover, in [18], the activity change, positive = activation is -27% [at 42.5 µM].

Turning to `Cn1cnc2c(F)c(Nc3ccc(Br)cc3Cl)c(C(=O)NOCCO)cc21`, the Potency result in test [1], in test [2], in test [4], in test [19], in test [6] and in test [7] was “inactive” each time. The Potency result in test [9], in test [10] and in test [12] was “inactive” throughout. The result in test [3] and in [17] was inactive. Moreover, the activity change, positive = activation in test [18] was -7.67% [at 42.5 µM]. Also, the Potency in test [8] is 674 nM (active); in [14], 535 nM (active); in test [15] it was 30.1 nM (active); in test [16], 37.9 nM (active). Moreover, the max response in test [11] is -9.97%.

As to `Cc1c[nH]c(=S)[nH]c1=O`, the Potency result in test [1], in [2], in [4], in test [5], in [6] and in [7] was “inactive” in each case. Also, the Potency result in [8], in [9], in test [10], in [12], in test [13] and in test [14] was “inactive” throughout. The Potency entry in test [15] and in [16] was “inactive” each time. Moreover, the result in test [3] and in [17] was inactive. For the same compound, in test [11], the max response was 22.1%.

On to `CC(=O)OC1C2(C)CCC(C2)C1(C)C` (stereo unspecified), for which the Potency result in [1], in [2], in [19], in test [5], in test [6] and in test [7] was “inactive” each time. Also, the Potency entry in test [8], in [9], in [10], in test [12], in test [13] and in [14] was “inactive” in each case. Besides, the Potency result in [15] and in [16] was “inactive” each time. Also, the compound was classed as inactive in test [3] and in [17]. Further, the activity change, positive = activation in test [18] is -1.44%. Moreover, in [11], the max response is -0.0469%.

As to `Cc1cc2nc(N)sc2cc1C`, the Potency result in test [1], in test [2], in test [5], in test [6], in test [7] and in test [8] was “inactive” each time. Besides, the Potency entry in test [9], in test [10], in test [12], in test [13], in test [14] and in test [15] was “inactive” each time. For the same compound, the Potency result in [16] is “inactive”. For the same compound, the compound was classed as inactive in test [3] and in [17]. The max response in test [11] is -0.484%.
